# Assay results taken from PubChem BioAssay (EPA / NIEHS).
# Several values for one entry are separate records, joined by “and”; a condition that tells them apart may be missing. Equal entries are not always repeated. Inconclusive results are not listed. Activity calls are given as the source filed them. Rule for the calls: active = hit-call score of the fitted dose curve at least 0.9, where 1 is the maximum; inconclusive = response in the unintended direction; inactive = score below 0.9.
# Molecular target: human Peripheral-type Benzodiazepine Receptor (PBR), TSPO (gene 706) (UniProt P30536)
# Sequence (P30536 whole entry, looked up): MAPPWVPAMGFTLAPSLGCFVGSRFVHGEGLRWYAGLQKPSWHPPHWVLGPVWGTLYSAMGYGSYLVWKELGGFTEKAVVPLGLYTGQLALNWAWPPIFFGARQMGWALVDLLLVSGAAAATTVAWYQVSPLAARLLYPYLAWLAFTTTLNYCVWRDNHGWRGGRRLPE
# Assay: NVS_MP_hPBR: NovaScreen (NVS) Membrane Protein Assay for human Peripheral-type Benzodiazepine Receptor (PBR) (AID 2283331)
# Description: NVS_MP_hPBR is a biochemical, single-readout assay that uses extracted gene-proteins from Human colonic cell membranes in a tissue-based cell-free assay. Measurements were taken 1 hour after chemical dosing in a 48-well plate.NVS_MP_hPBR is one of one assay component(s) measured or calculated from the NVS_MP_hPBR assay. It is designed to make measurements of radioligand binding, a form of binding reporter, as detected with scintillation counting signals by Filter-based radiodetection technology.Data from the assay component NVS_MP_hPBR was analyzed into 1 assay endpoint. This assay endpoint, NVS_MP_hPBR, was analyzed in the positive analysis fitting direction relative to DMSO as the negative control and baseline of activity. Using a type of binding reporter, loss-of-signal activity can be used to understand changes in the binding as they relate to the gene TSPO. Furthermore, this assay endpoint can be referred to as a primary readout, because the performed assay has only produced 1 assay endpoint. To generalize the intended target to other relatable targets, this assay endpoint is annotated to the transporter intended target family, where the subfamily is cholesterol transporter.
# Binding assays used specific radioligands (tritiated, iodinated) with non-radioactive competitive displacement ligands in agonist or antagonist protocols (as indicated) and various reference compounds and inhibitors to titrate specific binding to receptors and transporters. Most enzyme assays (CYPs, kinases, phosphatases, proteases, HDACs) used recombinant protein and specific substrates (fluorescence mostly, some colorimetric and radioactive) and inhibitors, followed by a biochemical separation of substrate and product. All assays for the biochemical HTS were initially run in duplicate at a single concentration (10 uM for CYP450 assays and 25 uM for all others). […] Each assay was run with positive and negative controls, and concurrent controls on every plate. The follow-up (secondary) screen tested active chemical-pairs in concentration series, as well as a few additional assays not tested in the primary screen, some selected negative inactives, and several cases re-run in the concentration series for confirmatory purposes.
SMILES,AC50,outcome
CCCCN(CCCC)C(=O)N(CCCC)CCCC,20.6 µM (active),–
C=C(C)[C@H]1CC=C(C)C(=O)C1,25 µM (active),–
COc1ccc(CCN2CCC(Nc3nc4ccccc4n3Cc3ccc(F)cc3)CC2)cc1,–,inactive
COc1ccc(N=Nc2cc(C)c(N=Nc3ccc(S(=O)(=O)O)cc3)cc2OC)cc1,2.05 µM (active),–
Cc1cc(=O)oc2cc(N(C)C)ccc12,6.09 µM (active),–
Nc1ccc2cc(S(=O)(=O)O)cc(O)c2c1N=Nc1ccccc1C(F)(F)F,1.16 µM (active),–
CC(C)(C)CC(C)(C)c1ccc(OCCOCC[N+](C)(C)Cc2ccccc2)cc1,–,inactive
CN(C)C(=O)Nc1ccc(Oc2ccc(Cl)cc2)cc1,2.91 µM (active),–
CCOc1ccc(N=Nc2ccc(C=Cc3ccc(N=Nc4ccc(OCC)cc4)cc3S(=O)(=O)O)c(S(=O)(=O)O)c2)cc1,0.00187 µM (active),–
Cc1cc(CCC(=O)OCCOCCOCCOC(=O)CCc2cc(C)c(O)c(C(C)(C)C)c2)cc(C(C)(C)C)c1O,0.721 µM (active),–
O=C1OC[C@H](Cc2cccc(O)c2)[C@H]1Cc1cccc(O)c1,8.4 µM (active) and 3.26 µM (active),–
CS(=O)(=O)OCCCCOS(C)(=O)=O,–,inactive
CCCCCCCCCCCCCCCC(=O)OC/C=C(C)/C=C/C=C(C)/C=C/C1=C(C)CCCC1(C)C,41.1 µM (active),–
CCCCC(CC)COC(=O)c1ccc(O)cc1 (configuration not stated),2.71 µM (active),–
Cc1ccc(S(=O)(=O)Oc2ccc(N=Nc3ccc(-c4ccc(N=Nc5c(O)ccc6cc(S(=O)(=O)O)cc(S(=O)(=O)O)c56)c(C)c4)cc3C)cc2)cc1,0.0489 µM (active),–
c1ccc(Oc2ccccc2)cc1,–,inactive
C=CC(=O)OCCCC,–,inactive
